Reference: ChEMBL document CHEMBL4513216, “Probing the Open Global Health Chemical Diversity Library for Multistage-Active Starting Points for Next-Generation Antimalarials” (ACS Infect Dis, 2020)
In all, about 65,000 compounds went through this assay and about 2,100 (3.2%) showed an effect of 50% or more. The median lay at about -52%. The sample as a whole holds a higher share of strong results than the screen did.

These molecules were tested on Plasmodium falciparum (assay: Screen against P. falciparum Asexual Blood Stage (ABS), at 5uM). Details: tested at 5 uM.
Assay type: functional, Dd2

| SMILES | INHIBITION [%] |
| --- | --- |
| Cc1nn(C)c2cn(C(C)C(=O)NCc3cccc(F)c3)nc12 (stereo unspecified) | -32 |
| O=C(NC1CCCC1)c1nc(COc2ccc3c(c2)OCO3)no1 | -118 |
| Cc1ccc2c(c1)CN(C(=O)c1ccncc1)C(CN(C)C)CO2 (stereo unspecified) | 13 |
| CN(Cc1ccccc1-n1cccn1)c1nc(N)nc2c1CCNCC2 | -13.4 |
| CCNC(=O)[C@@H]1C[C@H](N)CN1c1cc(C(F)(F)F)nc(N2CCCC2)n1 | 54.7 |
| Cc1cnn(CCNCCCOc2ccc3c(c2)OCO3)c1 | 50.6 |
| CCCNC(=O)C1CCCN(c2ccc3nncn3n2)C1 (stereo unspecified) | -47.2 |
| COc1ccccc1CCNC(=O)CN1CCCC1c1noc(C)n1 (stereo unspecified) | -3.9 |
| COc1cc(NC(=O)N2CCCC2c2nncn2C)ccc1Br (stereo unspecified) | -53.7 |
| CCCOC1CCCN(c2ccnc(C(=O)NCc3ccco3)c2)C1 (stereo unspecified) | 64.2 |
| COC(=O)c1ccc(S(=O)(=O)NC2CNC(=O)C2)cc1 (stereo unspecified) | -28.8 |
| O=C(O)c1ccccc1-n1cnc(CN2CCc3ccccc32)c1 | -68.5 |
| CCS(=O)(=O)N1CCC2(CC1)CN(CC1CCOC1)c1ccccc12 (stereo unspecified) | 23.6 |
| c1ncc2c(n1)CN(Cc1nc(-c3ccc4c(c3)OCO4)no1)CC2 | 21 |
| CC(C)c1cc(C(=O)NCCc2nc3c(s2)CCC3)n(C)n1 | -63.4 |
| O=C(NC1CCC1)[C@H]1C[C@H]2CN(CC3CC3)C[C@@H]1O2 | -98 |
| CC(C)C(NC(N)=O)C(=O)NCc1ccc(N2CCCC2)nc1 (stereo unspecified) | -34.4 |
| Cc1cc(C(=O)NCc2ccnc(N3CCOCC3)c2)c(C)s1 | 50.6 |
| CCN1CCOC(CNCc2ccccc2OCc2ccccn2)C1 (stereo unspecified) | 7.77 |
| CN(C)CCN1CCC(CNCc2c[nH]nc2C(C)(C)C)CC1 | -15.5 |
| Cc1nn(C)c(N2CCCN(C)CC2)c1CNC(=O)CCC(C)C | -12.6 |
| Cc1nn(C)c(C)c1C(=O)NC(C)CC(=O)c1cccs1 (stereo unspecified) | -35.4 |

| SMILES | INHIBITION [%] |
| --- | --- |
| OCC1CCC2(CC1)CN(Cc1ccsc1)Cc1ccccc1O2 (stereo unspecified) | -50.7 |
| CC(C)N(C)[C@@H]1CCN(Cc2ccoc2)[C@H]1Cc1ccccc1 | 13.7 |
| CN(C)C(=O)c1cnc2n1CCN(Cc1ccc3c(c1)OCO3)C2 | 24.3 |
| CCN1CCN(C(=O)c2cc(NC(=O)c3ccccc3)n(C)n2)CC1 | -98 |
| O=C(NCCc1ccc(F)cc1)C1CN(C(=O)Cn2cncn2)C1 | -29.6 |
| CN1CCC2(COCCN(Cc3ccc4c(c3)OCO4)C2)C1 (stereo unspecified) | -102 |
| Cc1cc(N2CCN(C(=O)c3cc(Cl)c[nH]3)CC2)nc(N)n1 | 69.8 |
| CN(C)C1(CNC(=O)CC=Cc2ccc(F)cc2)CCOCC1 | 57.5 |
| Cc1nn(CC(C)C)c(N(C)C)c1CNCc1ccc2c(c1)OCO2 | 54.6 |
| CC(NCC1(N(C)C)CCOCC1)c1ccc(S(C)(=O)=O)cc1 (stereo unspecified) | -56.25 |
| CCCC(NC(=O)c1cc(C)c(F)cc1F)c1nnn[nH]1 (stereo unspecified) | -94.1 |
| c1cc(CN2CCCC2)ccc1CNc1cncc2nnnn12 | -31.2 |
| c1ccc(Oc2ccc(CNCC3CNc4ccnn4C3)cn2)cc1 (stereo unspecified) | -12.8 |
| CCNC(=O)c1cn2cc(-c3ccccc3Cl)n(CC3CC3)c(=O)c2n1 | 43.7 |
| Cn1ncc2c(NC3CCCN(C(=O)C4CC4)C3)nc(C(C)(C)C)nc21 (stereo unspecified) | -74 |
| Cc1ccc(N2CCCC(NCc3ccc(C)s3)C2)nn1 (stereo unspecified) | -34.1 |
| COCCN1CCC(CNC(=O)c2cc(Cl)c[nH]2)CC1 | -2.76 |
| O=C(C(CNCc1ccsc1)c1ccccc1)N1CCOCC1 (stereo unspecified) | 63.6 |
| OCC1CCN(Cc2cc3c(cc2Br)OCCO3)CC1 | -9.89 |
| O=c1ccc(-c2cccs2)nn1CN1CCN(c2ccccn2)CC1 | -115 |
| O=C(Cn1ccc(-c2ccccc2)n1)N1CCN(C(=O)C2CC2)CC1 | -54.1 |
| COc1cccc(CNC(Cc2cccs2)c2nc(C)c(C)s2)c1OC (stereo unspecified) | -80.8 |

| SMILES | INHIBITION [%] |
| --- | --- |
| Cc1nc(C2(O)CCCNCC2)sc1CCOc1ccccc1Cl (stereo unspecified) | 54.5 |
| Cc1[nH]ncc1C(=O)N1CCCN(Cc2nccn2C(C)C)CC1 | 11.1 |
| Cc1nc(C)c(C)c(N2CCC(NCCOc3ccccc3)CC2)n1 | 63.1 |
| COc1ccc(C)c(NC(=O)NCc2ncnn2C)c1 | -80.2 |
| Cc1ccc(CN(Cc2ccccn2)C(=O)[C@H]2CC[C@@H](N)C2)s1 | -57.1 |
| CCN(C)C[C@@H]1CN(C(=O)c2cc(C(F)(F)F)n[nH]2)C[C@@H]1CO | -5.31 |
| COCC(c1cccc(C(F)(F)F)c1)N(C)C(=O)c1cccnc1 (stereo unspecified) | 66.9 |
| c1cncc(-c2ccc3c(c2)CCC32CCN(Cc3nccs3)CC2)c1 | 49.1 |
| Cc1ncc(CN2CCc3nc4cc(C(C)(C)C)nn4c(O)c3C2)n1C | -104 |
| Cc1cccc(OCc2nnc(SCC3CCCN(C)C3)o2)c1 (stereo unspecified) | 28.5 |
| N[C@@H]1c2ccccc2C2(CCN(c3ncccc3C(F)(F)F)CC2)[C@H]1O | -6.42 |
| Cc1cnn(CC(C)NCc2ccc(-n3cccn3)cc2)c1 (stereo unspecified) | -72.7 |
| CCN1CCCC(O)(CN(C)Cc2ccc(C)o2)C1 (stereo unspecified) | 20.1 |
| CN1CCCCCC1C(=O)N1CCCN(c2ccccc2)CC1 (stereo unspecified) | 61.8 |
| C[C@@H]1CN(C2(C(=O)N3CCSCC3)Cc3ccccc3C2)C[C@H](C)O1 | -238 |
| Cc1cnn(CCNCCCOc2ccccc2)c1 | -13.6 |
| Cc1nc(CN2CCCC(N(C)CCc3ccncc3)C2)no1 (stereo unspecified) | -138 |
| O=c1occ(CN2CCCCCC2)c(O)c1CN1CCCCCC1 | 55.5 |
| O=C(CCc1ccccc1F)NS(=O)(=O)c1ccc2c(c1)OCCO2 | -17.8 |
| CC(C)c1nn(C)c(Cl)c1CNCc1cccnc1N(C)C | -8.45 |
| Cc1nn(C)c(Cl)c1CNCc1cccnc1N1CCOCC1 | -69.2 |
| Cc1cc(C)n(C2CN(CC(O)c3ccc(S(C)(=O)=O)cc3)C2)n1 (stereo unspecified) | -123 |

| SMILES | INHIBITION [%] |
| --- | --- |
| c1csc(CN2CCO[C@@H]3CN(C4CCOCC4)C[C@@H]3C2)c1 | -93.2 |
| CC(C)c1nn(C)c(N(C)C)c1CNCc1cccc2cccnc12 | 67.5 |
| CC(C)OCc1ncn2c1CN(Cc1ccoc1)CCC2 | -4.62 |
| Clc1cc(NCc2ncc[nH]2)nc2[nH]ccc12 | -48.4 |
| O=C1CC2(CCN(Cc3ccoc3)CC2)CN1Cc1cc(F)cc(F)c1 | 56.5 |
| Cc1ccc(CNC(=O)Cn2nc(-c3ccc(F)cc3)oc2=O)cc1F | 55.6 |
| CC(NCCN1CCC(N(C)C)CC1)c1ccc(F)cc1N(C)C (stereo unspecified) | 58.1 |
| CCOc1ccc(C(=O)Nc2c(C)nc3ccccn3c2=O)cc1 | -144 |
| O=C(c1cccnc1)N1CCN2C[C@H](OCc3ccccc3)C[C@H]2C1 | -19.2 |
| CCCc1noc(CN2CCOCC2C)n1 (stereo unspecified) | -47.4 |
| CCOCc1nc2c(c(N(C)Cc3snnc3C)n1)CCNCC2 | -48 |
| COc1c(CNC2CCc3cc(F)ccc32)c(C(C)C)nn1C (stereo unspecified) | 59.7 |
| CC(C)OCCCNC(=O)CN(c1ccc(F)c(F)c1)S(C)(=O)=O | -105 |
| Cc1cc(C(=O)N(C)Cc2cnn(C)c2C)n(C)n1 | -72.2 |
| CC(O)CN1CCC(CNCc2cccc(C(N)=O)c2)CC1 (stereo unspecified) | -73.1 |
| O=C(CN1CCCC1Cn1cccn1)NCCC1=CCCCC1 (stereo unspecified) | -61.8 |
| NCC1CCCCN1C(=O)Cc1ccc(F)c(F)c1 (stereo unspecified) | 9.77 |
| Cc1ccc(CN2CCc3c(nnn3C)C2COCc2ccccc2)s1 (stereo unspecified) | -109 |
| CC(C)NC(=O)Nc1ccc(-c2nc(C(C)C)no2)cc1 | -60.3 |
| O=C1CC2(CCN(CCO)CC2)CN1Cc1cc(F)cc(F)c1 | 19.3 |
| Cc1cc(C)c2nc(C)c(C(=O)N3CCC(CCN(C)C)CC3)cc2c1 | -87.5 |
| Cc1cccc(C(=O)N2CC[C@@H]3[C@H]2CCC(=O)N3c2ccccc2)n1 | -87 |

| SMILES | INHIBITION [%] |
| --- | --- |
| COc1ccccc1C1(CNc2ccc(C(=O)N(C)C)cn2)CC1 | -70.8 |
| Cc1cc(C)c2cc(CNCc3cccnc3)c3nn(C)c(=O)n3c2c1 | 31.5 |
| O[C@@H]1C[C@H]2CN(CC3CCCCC3)[C@H](Cc3ccccc3)CN2C1 | 37.6 |
| Cc1ccc(-c2c(C(=O)NC3CCN(C)CC3)csc2C)cc1 | 61.9 |
| Cc1cc(N(Cc2ccccc2F)C2CC2)n2nc(C(F)(F)F)nc2n1 | 4 |
| Cc1ncc(CN(C)CC(O)c2cccc(C(F)(F)F)c2)s1 (stereo unspecified) | 54.7 |
| COc1cc(CCC(=O)NCC2CCCN2C)ccc1OCC(F)(F)F (stereo unspecified) | 43.4 |
| Cc1nn(C)c(N2CCOCC2)c1CNCc1cscn1 | 56.6 |
| CCN1C[C@H]2[C@@H](C1)N(S(=O)(=O)c1ccccc1F)CC[C@H]2OC | 48.5 |
| CCC1(CC)C(=O)NC(=O)N/C1=N/c1cccc(OC)c1 | -27.2 |
| CCC(=O)N1CCCC1c1ccsc1 (stereo unspecified) | -72.1 |
| CC(C)Cc1noc(CN(C)c2cc(N(C)C)ncn2)n1 | 50.4 |
| COCC(=O)N1C[C@H]2CNC[C@@]2(C(=O)NCc2cc(C)n[nH]2)C1 | 4.75 |
| OC1(CN2CCC(Oc3cccnc3)CC2)CNCCOC1 (stereo unspecified) | -73.6 |
| COc1ccc(CCNC(=O)C(C)Nc2ccc(C)c(C)c2)cc1 (stereo unspecified) | -52 |
| COc1ccccc1OC1CN(C(=O)c2ccccc2C(C)=O)C1 | -184 |
| CC(=O)N1CC2C[C@]2(NC(=O)c2ccco2)C1 (stereo partly specified) | 50.3 |
| O=C(NCC1CC1)C1CCC2(CCN(C(=O)c3cnccn3)CC2)O1 (stereo unspecified) | -40.1 |
